Experimental data from PubChem BioAssay AID1159580 (chemical genetic matrix, 2015).
Hit rate of the full screen: of about 5,500 compounds, about 2,000 (36%) were called active. Not shown: some 18% with an inconclusive outcome. Rule as the data show it: active = normalized growth mostly below about 0.91 (no sharp cut-off); inconclusive = no clear call, values can overlap the other calls; inactive = mostly above about 0.92. Some of the results follow.

Test: chemical genetic growth profiling, strain panel (AID 1159580);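 also: tested at 20 µM; growth read once vehicle control cultures reached saturation at 30 °C; 1 = growth at the plate median or of vehicle wells; lower values mean less growth of the strain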
Conditions: growth OD

Measured: normalized growth

CC1(C)C(O)CC(O)C2(C)C1CC(O)C1(C)C2CCC2(C)C(c3ccoc3)OC(=O)C3OC321 (stereo not drawn)
inactive: S. cerevisiae deletion strains, locus YAL021C, strain ccr4, active compounds read low 0.989 | S. cerevisiae deletion strains, locus YAL026C, strain drs2, active compounds read low 0.983 | S. cerevisiae deletion strains, locus YAL030W, strain snc1, active compounds read low 0.998 | S. cerevisiae deletion strains, locus YBL061C, strain skt5, active compounds read low 1.01 | S. cerevisiae deletion strains, locus YBR009C, strain hhf1, active compounds read low 0.999 | S. cerevisiae deletion strains, locus YBR021W, strain FUR4, active compounds read low 0.974 | S. cerevisiae deletion strains, locus YBR023C, strain chs3, active compounds read low 0.997 | S. cerevisiae deletion strains, locus YBR171W, strain sec66, active compounds read low 0.988 | S. cerevisiae deletion strains, locus YBR229C, strain ROT2, active compounds read low 1.01 | S. cerevisiae deletion strains, locus YBR231C, strain swc5, active compounds read low 0.999 | S. cerevisiae deletion strains, locus YBR279W, strain paf1, active compounds read low 0.992 | S. cerevisiae deletion strains, locus YCL011C, strain gbp2, active compounds read low 0.976 | S. cerevisiae deletion strains, locus YCL016C, strain dcc1, active compounds read low 0.985 | S. cerevisiae deletion strains, locus YCL029C, strain bik1, active compounds read low 1.01 | S. cerevisiae deletion strains, locus YCL061C, strain MRC1, active compounds read low 1.01 | S. cerevisiae deletion strains, locus YCL069W, strain vba3, active compounds read low 1 | S. cerevisiae deletion strains, locus YCR088W, strain abp1, active compounds read low 0.988 | S. cerevisiae deletion strains, locus YDL005C, strain med2, active compounds read low 0.974 | S. cerevisiae deletion strains, locus YDL035C, strain GPR1, active compounds read low 1.02 | S. cerevisiae deletion strains, locus YDL040C, strain nat1, active compounds read low 0.991 | S. cerevisiae deletion strains, locus YDL074C, strain BRE1, active compounds read low 0.998 | S. cerevisiae deletion strains, locus YDL101C, strain DUN1, active compounds read low 1.02 | S. cerevisiae deletion strains, locus YDL185W, strain tfp1, active compounds read low 1.03 | S. cerevisiae deletion strains, locus YDL192W, strain arf1, active compounds read low 1.02 | S. cerevisiae deletion strains, locus YDR001C, strain nth1, active compounds read low 0.994 | S. cerevisiae deletion strains, locus YDR069C, strain doa4, active compounds read low 0.98 | S. cerevisiae deletion strains, locus YDR101C, strain arx1, active compounds read low 1.01 | S. cerevisiae deletion strains, locus YDR137W, strain rgp1, active compounds read low 0.988 | S. cerevisiae deletion strains, locus YDR150W, strain NUM1, active compounds read low 0.998 | S. cerevisiae deletion strains, locus YDR159W, strain sac3, active compounds read low 1.01 | S. cerevisiae deletion strains, locus YDR162C, strain NBP2, active compounds read low 1.01 | S. cerevisiae deletion strains, locus YDR195W, strain ref2 0.953 | S. cerevisiae deletion strains, locus YDR297W, strain sur2, active compounds read low 0.986 | S. cerevisiae deletion strains, locus YDR318W, strain mcm21, active compounds read low 1.03 | S. cerevisiae deletion strains, locus YDR334W, strain swr1, active compounds read low 0.985 | S. cerevisiae deletion strains, locus YDR335W, strain msn5, active compounds read low 0.987 | S. cerevisiae deletion strains, locus YDR388W, active compounds read low 1.02 | S. cerevisiae deletion strains, locus YDR392W, strain spt3, active compounds read low 1.02 | S. cerevisiae deletion strains, locus YDR502C, strain sam2, active compounds read low 1.02 | S. cerevisiae deletion strains, locus YEL003W, strain gim4, active compounds read low 1.01 | S. cerevisiae deletion strains, locus YEL037C, strain rad23, active compounds read low 0.987 | S. cerevisiae deletion strains, locus YEL061C, strain CIN8 (second series), active compounds read low 0.989 | S. cerevisiae deletion strains, locus YEL061C, strain CIN8, active compounds read low 0.998 | S. cerevisiae deletion strains, locus YER015W, strain faa2, active compounds read low 0.994 | S. cerevisiae deletion strains, locus YER016W, strain bim1, active compounds read low 0.999 | S. cerevisiae deletion strains, locus YER110C, active compounds read low 1.04 | S. cerevisiae deletion strains, locus YER111C, strain swi4, active compounds read low 0.98 | S. cerevisiae deletion strains, locus YER155C, strain BEM2 (second series), active compounds read low 1.01 | S. cerevisiae deletion strains, locus YER155C, strain BEM2, active compounds read low 0.99 | S. cerevisiae deletion strains, locus YER167W, strain BCK2, active compounds read low 1 | S. cerevisiae deletion strains, locus YFR010W, strain ubp6, active compounds read low 1.01 | S. cerevisiae deletion strains, locus YGL078C, strain dbp3, active compounds read low 1.03 | S. cerevisiae deletion strains, locus YGL086W, strain mad1, active compounds read low 1 | S. cerevisiae deletion strains, locus YGL167C, strain pmr1, active compounds read low 0.994 | S. cerevisiae deletion strains, locus YGL173C, strain kem1, active compounds read low 0.985 | S. cerevisiae deletion strains, locus YGL227W, strain vid30, active compounds read low 0.983 | S. cerevisiae deletion strains, locus YGL240W, strain doc1, active compounds read low 1.02 | S. cerevisiae deletion strains, locus YGL248W, strain PDE1, active compounds read low 1.01 | S. cerevisiae deletion strains, locus YGL253W, strain hxk2, active compounds read low 0.962 | S. cerevisiae deletion strains, locus YGR078C, strain PAC10, active compounds read low 1.01 | S. cerevisiae deletion strains, locus YGR135W, strain pre9, active compounds read low 1.03 | S. cerevisiae deletion strains, locus YGR229C, strain SMI1, active compounds read low 1 | S. cerevisiae deletion strains, locus YGR252W, strain gcn5, active compounds read low 1.01 | S. cerevisiae deletion strains, locus YHR013C, strain ard1, active compounds read low 0.959 | S. cerevisiae deletion strains, locus YHR027C, strain rpn1, active compounds read low 1 | S. cerevisiae deletion strains, locus YHR030C, strain SLT2, active compounds read low 1.01 | S. cerevisiae deletion strains, locus YHR079C, strain IRE1 (second series), active compounds read low 1.02 | S. cerevisiae deletion strains, locus YHR094C, strain hxt1, active compounds read low 1.02 | S. cerevisiae deletion strains, locus YHR129C, strain ARP1, active compounds read low 0.999 | S. cerevisiae deletion strains, locus YHR142W, strain chs7, active compounds read low 0.972 | S. cerevisiae deletion strains, locus YHR200W, strain rpn10, active compounds read low 1.01 | S. cerevisiae deletion strains, locus YIL066C, strain RNR3, active compounds read low 1.02 | S. cerevisiae deletion strains, locus YIL073C, strain SPO22, active compounds read low 1.08 | S. cerevisiae deletion strains, locus YIL125W, strain kgd1, active compounds read low 1.01 | S. cerevisiae deletion strains, locus YIR030C, strain dcg1, active compounds read low 1.02 | S. cerevisiae deletion strains, locus YJL092W, strain hpr5, active compounds read low 0.997 | S. cerevisiae deletion strains, locus YJL095W, strain BCK1 (second series), active compounds read low 0.983 | S. cerevisiae deletion strains, locus YJL095W, strain BCK1, active compounds read low 1 | S. cerevisiae deletion strains, locus YJL115W, strain asf1, active compounds read low 1 | S. cerevisiae deletion strains, locus YJL129C, strain trk1, active compounds read low 0.959 | S. cerevisiae deletion strains, locus YJL134W, strain LCB3, active compounds read low 0.996 | S. cerevisiae deletion strains, locus YJL154C, strain vps35, active compounds read low 0.991 | S. cerevisiae deletion strains, locus YJL164C, strain tpk1, active compounds read low 0.989 | S. cerevisiae deletion strains, locus YJL166W, strain qcr8, active compounds read low 0.982 | S. cerevisiae deletion strains, locus YJL168C, strain set2, active compounds read low 1.01 | S. cerevisiae deletion strains, locus YJL187C, strain SWE1 (second series), active compounds read low 1.01 | S. cerevisiae deletion strains, locus YKL009W, strain mrt4, active compounds read low 0.962 | S. cerevisiae deletion strains, locus YKL068W, active compounds read low 1.01 | S. cerevisiae deletion strains, locus YKL085W, strain MDH1 (second series), active compounds read low 1 | S. cerevisiae deletion strains, locus YKL085W, strain MDH1, active compounds read low 1 | S. cerevisiae deletion strains, locus YKL160W, strain elf1, active compounds read low 0.991 | S. cerevisiae deletion strains, locus YKL190W, strain CNB1, active compounds read low 0.996 | S. cerevisiae deletion strains, locus YKR001C, strain vps1, active compounds read low 1.01 | S. cerevisiae deletion strains, locus YKR026C, strain gcn3, active compounds read low 0.989 | S. cerevisiae deletion strains, locus YKR091W, strain srl3, active compounds read low 0.986 | S. cerevisiae deletion strains, locus YLL001W, strain dnm1, active compounds read low 0.989 | S. cerevisiae deletion strains, locus YLL026W, active compounds read low 1 | S. cerevisiae deletion strains, locus YLL041C, strain sdh2, active compounds read low 1 | S. cerevisiae deletion strains, locus YLR027C, strain aat2, active compounds read low 0.999 | S. cerevisiae deletion strains, locus YLR039C, strain RIC1, active compounds read low 1.06 | S. cerevisiae deletion strains, locus YLR058C, strain SHM2, active compounds read low 1.02 | S. cerevisiae deletion strains, locus YLR102C, strain apc9, active compounds read low 1.02 | S. cerevisiae deletion strains, locus YLR221C, strain rsa3, active compounds read low 0.993 | S. cerevisiae deletion strains, locus YLR258W, strain gsy2, active compounds read low 0.994 | S. cerevisiae deletion strains, locus YLR262C, strain YPT6 (second series), active compounds read low 0.994 | S. cerevisiae deletion strains, locus YLR262C, strain YPT6, active compounds read low 1.07 | S. cerevisiae deletion strains, locus YLR268W, strain sec22, active compounds read low 1.01 | S. cerevisiae deletion strains, locus YLR320W, strain mms22, active compounds read low 1 | S. cerevisiae deletion strains, locus YLR330W, strain CHS5, active compounds read low 1.01 | S. cerevisiae deletion strains, locus YLR342W, strain FKS1, active compounds read low 0.999 | S. cerevisiae deletion strains, locus YLR357W, strain rsc2, active compounds read low 0.995 | S. cerevisiae deletion strains, locus YLR370C, strain arc18, active compounds read low 0.981 | S. cerevisiae deletion strains, locus YLR371W, strain rom2, active compounds read low 0.954 | S. cerevisiae deletion strains, locus YLR384C, strain iki3, active compounds read low 0.977 | S. cerevisiae deletion strains, locus YLR418C, strain cdc73, active compounds read low 1.02 | S. cerevisiae deletion strains, locus YML016C, strain PPZ1, active compounds read low 1.01 | S. cerevisiae deletion strains, locus YML032C, strain rad52, active compounds read low 1 | S. cerevisiae deletion strains, locus YML120C, strain ndi1, active compounds read low 0.991 | S. cerevisiae deletion strains, locus YML124C, strain tub3, active compounds read low 1.01 | S. cerevisiae deletion strains, locus YMR058W, strain fet3, active compounds read low 0.998 | S. cerevisiae deletion strains, locus YMR078C, strain ctf18, active compounds read low 1.03 | S. cerevisiae deletion strains, locus YMR125W, strain sto1, active compounds read low 0.98 | S. cerevisiae deletion strains, locus YMR129W, active compounds read low 0.989 | S. cerevisiae deletion strains, locus YMR205C, strain PFK2, active compounds read low 0.999 | S. cerevisiae deletion strains, locus YMR223W, strain ubp8, active compounds read low 1.02 | S. cerevisiae deletion strains, locus YMR231W, strain pep5, active compounds read low 0.987 | S. cerevisiae deletion strains, locus YMR307W, strain GAS1, active compounds read low 1.02 | S. cerevisiae deletion strains, locus YNL067W, strain RPL9B, active compounds read low 1.02 | S. cerevisiae deletion strains, locus YNL071W, strain lat1, active compounds read low 0.998 | S. cerevisiae deletion strains, locus YNL128W, strain TEP1, active compounds read low 1.02 | S. cerevisiae deletion strains, locus YNL153C, strain GIM3, active compounds read low 1.01 | S. cerevisiae deletion strains, locus YNL209W, strain ssb2, active compounds read low 1.01 | S. cerevisiae deletion strains, locus YNL233W, strain BNI4, active compounds read low 0.995 | S. cerevisiae deletion strains, locus YNL248C, strain rpa49, active compounds read low 0.964 | S. cerevisiae deletion strains, locus YNL250W, strain rad50, active compounds read low 1.03 | S. cerevisiae deletion strains, locus YNL271C, strain bni1, active compounds read low 1.03 | S. cerevisiae deletion strains, locus YNL298W, strain CLA4, active compounds read low 1.02 | S. cerevisiae deletion strains, locus YNL307C, strain MCK1, active compounds read low 1.03 | S. cerevisiae deletion strains, locus YNL322C, strain KRE1 (second series), active compounds read low 0.988 | S. cerevisiae deletion strains, locus YNR049C, strain mso1, active compounds read low 0.999 | S. cerevisiae deletion strains, locus YNR052C, strain pop2, active compounds read low 1 | S. cerevisiae deletion strains, locus YOL006C, strain TOP1, active compounds read low 1.13 | S. cerevisiae deletion strains, locus YOL012C, strain htz1 0.879 | S. cerevisiae deletion strains, locus YOL147C, strain pex11, active compounds read low 1.01 | S. cerevisiae deletion strains, locus YOR001W, strain rrp6, active compounds read low 1 | S. cerevisiae deletion strains, locus YOR061W, strain CKA2, active compounds read low 1.02 | S. cerevisiae deletion strains, locus YOR069W, strain VPS5, active compounds read low 1 | S. cerevisiae deletion strains, locus YOR070C, strain gyp1, active compounds read low 1 | S. cerevisiae deletion strains, locus YOR080W, strain dia2, active compounds read low 0.983 | S. cerevisiae deletion strains, locus YOR083W, strain WHI5, active compounds read low 0.994 | S. cerevisiae deletion strains, locus YOR106W, strain vam3, active compounds read low 0.996 | S. cerevisiae deletion strains, locus YOR136W, strain idh2, active compounds read low 1.03 | S. cerevisiae deletion strains, locus YOR144C, strain elg1, active compounds read low 1.02 | S. cerevisiae deletion strains, locus YOR184W, strain ser1, active compounds read low 1.03 | S. cerevisiae deletion strains, locus YOR265W, strain rbl2, active compounds read low 1 | S. cerevisiae deletion strains, locus YOR270C, strain vph1, active compounds read low 0.914 | S. cerevisiae deletion strains, locus YOR290C, strain snf2, active compounds read low 0.967 | S. cerevisiae deletion strains, locus YOR316C, strain cot1, active compounds read low 1.02 | S. cerevisiae deletion strains, locus YPL051W, strain arl3, active compounds read low 1 | S. cerevisiae deletion strains, locus YPL078C, strain atp4, active compounds read low 0.986 | S. cerevisiae deletion strains, locus YPL106C, strain sse1, active compounds read low 0.988 | S. cerevisiae deletion strains, locus YPL240C, strain hsp82, active compounds read low 0.983 | S. cerevisiae deletion strains, locus YPR119W, strain clb2, active compounds read low 1.01 | S. cerevisiae deletion strains, locus YPR141C, strain kar3, active compounds read low 1.03 | S. cerevisiae deletion strains, locus YPR163C, strain tif3, active compounds read low 1.03 | S. cerevisiae deletion strains, locus YPR167C, strain met16, active compounds read low 1.02 | S. cerevisiae deletion strains, strain wtn01, active compounds read low 1.02 | S. cerevisiae strains, strain wild type, active compounds read low 1.02
